Data: PubChem BioAssay AID1159580 (chemical genetic matrix, 2015)
Several values for one entry are separate records, joined by “and”; a condition that tells them apart may be missing. Equal values may be shown once. Screen size: about 5,500 compounds; about 2,000 (36%) were called active. Inconclusive results (about 18%) are left out. No stated cut-off is given here; in the data, active means normalized growth mostly below about 0.91 (no sharp cut-off); inconclusive means no clear call, values can overlap the other calls; inactive means mostly above about 0.92. Some of the results follow.

Test: chemical genetic growth profiling, strain panel (AID 1159580);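 further: tested at 20 µM; growth read once vehicle control cultures reached saturation at 30 °C; 1 = growth at the plate median or of vehicle wells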
Conditions: S. cerevisiae deletion strains, growth OD

Measured: normalized growth

NS(=O)(=O)c1cc2c(cc1Cl)NC(C(Cl)Cl)NS2(=O)=O (configuration not stated)
inactive: locus YAL021C, strain ccr4, stronger effect = lower value 0.977 | locus YAL026C, strain drs2, stronger effect = lower value 0.968 | locus YAL030W, strain snc1, stronger effect = lower value 0.978 | locus YBL061C, strain skt5, stronger effect = lower value 0.985 | locus YBR009C, strain hhf1, stronger effect = lower value 0.919 | locus YBR021W, strain FUR4, stronger effect = lower value 1.01 | locus YBR023C, strain chs3, stronger effect = lower value 0.978 | locus YBR171W, strain sec66, stronger effect = lower value 0.972 | locus YBR229C, strain ROT2, stronger effect = lower value 1.01 | locus YBR231C, strain swc5, stronger effect = lower value 0.979 | locus YBR279W, strain paf1, stronger effect = lower value 0.984 | locus YCL011C, strain gbp2, stronger effect = lower value 0.96 | locus YCL016C, strain dcc1, stronger effect = lower value 0.967 | locus YCL029C, strain bik1, stronger effect = lower value 1.02 | locus YCL069W, strain vba3, stronger effect = lower value 0.988 | locus YCR088W, strain abp1, stronger effect = lower value 0.96 | locus YDL005C, strain med2, stronger effect = lower value 0.974 | locus YDL035C, strain GPR1, stronger effect = lower value 0.991 | locus YDL040C, strain nat1, stronger effect = lower value 0.986 | locus YDL074C, strain BRE1, stronger effect = lower value 1.01 | locus YDL101C, strain DUN1, stronger effect = lower value 1 | locus YDL134C, strain PPH21, stronger effect = lower value 1.02 | locus YDL185W, strain tfp1, stronger effect = lower value 1.02 | locus YDL192W, strain arf1, stronger effect = lower value 1.02 | locus YDR001C, strain nth1, stronger effect = lower value 0.957 | locus YDR069C, strain doa4, stronger effect = lower value 0.989 | locus YDR101C, strain arx1, stronger effect = lower value 1.01 | locus YDR137W, strain rgp1, stronger effect = lower value 0.97 | locus YDR150W, strain NUM1, stronger effect = lower value 1.01 | locus YDR159W, strain sac3, stronger effect = lower value 0.918 | locus YDR162C, strain NBP2, stronger effect = lower value 1.01 | locus YDR195W, strain ref2 0.992 | locus YDR297W, strain sur2, stronger effect = lower value 0.984 | locus YDR318W, strain mcm21, stronger effect = lower value 1.02 | locus YDR334W, strain swr1, stronger effect = lower value 0.979 | locus YDR335W, strain msn5, stronger effect = lower value 0.963 | locus YDR388W, stronger effect = lower value 1.02 | locus YDR392W, strain spt3, stronger effect = lower value 0.917 | locus YDR502C, strain sam2, stronger effect = lower value 1.01 | locus YEL003W, strain gim4, stronger effect = lower value 0.976 | locus YEL037C, strain rad23, stronger effect = lower value 0.98 | locus YEL061C, strain CIN8 (second series), stronger effect = lower value 0.971 | locus YEL061C, strain CIN8, stronger effect = lower value 1.01 | locus YER015W, strain faa2, stronger effect = lower value 0.977 | locus YER016W, strain bim1, stronger effect = lower value 0.926 | locus YER110C, stronger effect = lower value 1.02 | locus YER111C, strain swi4, stronger effect = lower value 0.982 | locus YER155C, strain BEM2 (second series), stronger effect = lower value 1.03 | locus YER155C, strain BEM2, stronger effect = lower value 1.01 | locus YER167W, strain BCK2, stronger effect = lower value 1.01 | locus YFR010W, strain ubp6, stronger effect = lower value 0.984 | locus YGL078C, strain dbp3, stronger effect = lower value 1.01 | locus YGL086W, strain mad1, stronger effect = lower value 1.01 | locus YGL167C, strain pmr1, stronger effect = lower value 0.963 | locus YGL173C, strain kem1, stronger effect = lower value 0.998 | locus YGL227W, strain vid30, stronger effect = lower value 0.98 | locus YGL240W, strain doc1, stronger effect = lower value 0.99 | locus YGL248W, strain PDE1, stronger effect = lower value 0.997 | locus YGL253W, strain hxk2, stronger effect = lower value 0.976 | locus YGR135W, strain pre9, stronger effect = lower value 1.01 | locus YGR252W, strain gcn5, stronger effect = lower value 0.991 | locus YHR013C, strain ard1, stronger effect = lower value 0.914 | locus YHR027C, strain rpn1, stronger effect = lower value 0.975 | locus YHR030C, strain SLT2, stronger effect = lower value 1.01 and 0.993 | locus YHR079C, strain IRE1 (second series), stronger effect = lower value 1.01 | locus YHR079C, strain IRE1, stronger effect = lower value 0.989 | locus YHR094C, strain hxt1, stronger effect = lower value 1.01 | locus YHR129C, strain ARP1, stronger effect = lower value 0.993 | locus YHR142W, strain chs7, stronger effect = lower value 0.981 | locus YHR200W, strain rpn10, stronger effect = lower value 1.01 | locus YIL066C, strain RNR3, stronger effect = lower value 1.02 | locus YIL073C, strain SPO22, stronger effect = lower value 1.06 | locus YIL125W, strain kgd1, stronger effect = lower value 1.01 | locus YIR030C, strain dcg1, stronger effect = lower value 1.02 | locus YJL092W, strain hpr5, stronger effect = lower value 0.987 | locus YJL095W, strain BCK1 (second series), stronger effect = lower value 0.973 | locus YJL095W, strain BCK1, stronger effect = lower value 0.991 and 0.983 | locus YJL115W, strain asf1, stronger effect = lower value 0.963 | locus YJL129C, strain trk1, stronger effect = lower value 0.968 | locus YJL134W, strain LCB3, stronger effect = lower value 1.01 | locus YJL154C, strain vps35, stronger effect = lower value 0.978 | locus YJL164C, strain tpk1, stronger effect = lower value 0.94 | locus YJL166W, strain qcr8, stronger effect = lower value 0.993 | locus YJL168C, strain set2, stronger effect = lower value 1.01 | locus YJL187C, strain SWE1 (second series), stronger effect = lower value 1.01 | locus YJR043C, strain POL32, stronger effect = lower value 1 | locus YJR066W, strain TOR1, stronger effect = lower value 0.931
